Results: PubChem BioAssay (NCI)
“And” between values parts separate entries of the source, which are not always exact repeats. Equal values may be shown once. This is part of a sample that, as a whole, favours compounds with a hit. Of some 79,000 tested, about 15% had one in any assay. Some structures have more than one record in an assay (separate samples or runs), and their calls can disagree. The source made the active and inactive calls. No stated cut-off is given here; in the data, active means growth inhibition above about 70%; inactive means the rest.

Tests used:
[1] = NCI Yeast Anticancer Drug Screen. Data for the rad52 strain (AID 147);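 further: 0% = growth of vehicle-treated control cultures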; settings: S. cerevisiae rad52 mutant growth inhibition, stronger effect = higher value
Method in brief: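 Screen used a yeast mutant impaired in DNA repair. After compound exposure, growth was measured. Values reflect inhibition compared with vehicle-treated cells.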

[2] = NCI Yeast Anticancer Drug Screen. Data for the wt1 strain (AID 149);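 further: 0% = growth of vehicle-treated wt1 cultures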; settings: S. cerevisiae wt1 strain (SPY 50644) growth inhibition, stronger effect = higher value
Method in brief: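 Vehicle-normalised growth inhibition; strain wt1; compound exposure.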

[3] = NCI Yeast Anticancer Drug Screen. Data for the rad50EPP+ strain (AID 151);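 further: 0% = growth of vehicle-treated control cultures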; settings: S. cerevisiae rad50 mutant strain, stronger effect = higher value
Method in brief: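 Exposing the rad50EPP+ strain to each compound, growth was compared with vehicle-only cultures to give inhibition.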

[4] = NCI Yeast Anticancer Drug Screen. Data for the mgt1 strain (AID 153); settings: S. cerevisiae mgt1 mutant growth inhibition, stronger effect = higher value
Method in brief: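 Genetically defined yeast (mgt1) treated with compound; inhibition of growth expressed against vehicle-treated controls.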

[5] = NCI Yeast Anticancer Drug Screen. Data for the rad50 strain (AID 155);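 further: 0% = growth of vehicle-only cultures of the same strain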; settings: S. cerevisiae rad50 strain growth inhibition, stronger effect = higher value
Method in brief: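 A DNA repair-deficient yeast mutant serves as the test organism; compound-induced growth inhibition is calculated against vehicle-treated cells.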

[6] = NCI Yeast Anticancer Drug Screen. Data for the mec2-1 strain (AID 157); settings: S. cerevisiae mec2-1 strain, stronger effect = higher value
Method in brief: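 Readout is yeast growth inhibition, normalised to vehicle-treated controls, in the mec2-1 strain exposed to compound.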

[7] = NCI Yeast Anticancer Drug Screen. Data for the rad14 strain (AID 159);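 further: 0% = growth of vehicle-treated control cultures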; settings: S. cerevisiae rad14 strain growth inhibition, stronger effect = higher value
Method in brief: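 Vehicle-treated cultures served as the baseline for growth inhibition of a DNA repair-mutant yeast strain exposed to each compound.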

[8] = NCI Yeast Anticancer Drug Screen. Data for the sgs1 mgt1 strain (AID 161);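 further: 0% = growth of cultures given vehicle only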; settings: S. cerevisiae sgs1 mgt1 strain, stronger effect = higher value
Method in brief: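 Percent growth inhibition was derived by comparing compound-exposed mutant yeast with vehicle-exposed cultures. The strain carries alterations in DNA damage repair.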

[9] = NCI Yeast Anticancer Drug Screen. Data for the CLN2oe strain (AID 163);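 further: 0% = growth of vehicle-only control cultures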; settings: S. cerevisiae CLN2oe strain, stronger effect = higher value
Method in brief: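 Values reflect how much compound exposure reduced yeast growth, referenced to vehicle-exposed cells. Assay organism is a strain with a defined genetic change affecting cell-cycle control.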

[10] = NCI Yeast Anticancer Drug Screen. Data for the cln2 rad14 strain (AID 165);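 further: 0% = growth equal to vehicle treated cultures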; settings: S. cerevisiae cln2 rad14 strain, stronger effect = higher value
Method in brief: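 Relative to vehicle controls, growth inhibition of compound-treated cln2 rad14 yeast was recorded.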

[11] = NCI Yeast Anticancer Drug Screen. Data for the bub3 strain (AID 167); settings: S. cerevisiae bub3 mutant strain, stronger effect = higher value
Method in brief: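 Inhibition values come from growth of compound-treated mutant yeast normalised to vehicle-treated controls.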

[12] = NCI Yeast Anticancer Drug Screen. Data for the wt2 strain (AID 169);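 further: 0% = growth of vehicle-treated yeast cultures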; settings: S. cerevisiae wt2 strain growth inhibition, stronger effect = higher value
Method in brief: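 Values express reduction in yeast growth under compound treatment, referenced to vehicle-treated cells.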

[13] = NCI Yeast Anticancer Drug Screen. Data for the mlh1 strain (AID 171);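 further: 0% = growth of vehicle-treated control cultures of the same strain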; settings: S. cerevisiae mlh1 strain growth inhibition, stronger effect = higher value
Method in brief: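 Steps: expose the defined-mutant yeast strain to compound; expose a parallel culture to vehicle; measure growth; express compound effect as inhibition relative to the vehicle culture.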

[14] = NCI Yeast Anticancer Drug Screen. Data for the sgs1 strain (AID 173);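 further: 0% = growth of vehicle-only control cultures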; settings: S. cerevisiae sgs1 mutant, stronger effect = higher value
Method in brief: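 Treat defined-mutant yeast with compound; measure growth; calculate inhibition relative to vehicle-treated cells.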

[15] = NCI Yeast Anticancer Drug Screen. Data for the mlh1 rad18 strain (AID 175); settings: S. cerevisiae mlh1 rad18 strain growth inhibition, stronger effect = higher value
Method in brief: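 Test agents were incubated with a yeast strain of defined genotype (DNA damage repair defect). Inhibition of growth was derived by comparison with vehicle-exposed cultures.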

[16] = NCI Yeast Anticancer Drug Screen. Data for the rad18 strain (AID 177); settings: S. cerevisiae rad18 mutant growth inhibition, stronger effect = higher value
Method in brief: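 A genetically defined yeast mutant impaired in DNA damage repair was treated with test compounds, then its growth was measured against cultures receiving vehicle alone.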

[17] = at 5.0 µM (retest, dose inferred, filed as 0.5)
[18] = at 50.0 µM (retest, dose inferred, filed as 5.0)

Measured: growth inhibition

O=C(O)C1C2C=CC(C2)C1c1ccccc1 (stereo not drawn)
active: [11]; at 33.0 µM 73% | [11]; [18] 93% | [11]; at 100.0 µM 85%
inactive: [1]; at 1.2 µM -1% | [1]; at 3.7 µM 0% | [1]; at 11.0 µM -2% | [1]; at 33.0 µM -3% | [1]; at 100.0 µM 5% | [2]; at 1.2 µM -3% | [2]; at 3.7 µM -1% | [2]; at 11.0 µM -3% | [2]; at 33.0 µM -9% | [2]; at 100.0 µM 1% | [3]; at 1.2 µM -6% | [3]; at 3.7 µM -8% | [3]; at 11.0 µM -6% | [3]; at 33.0 µM -5% | [3]; at 100.0 µM 0% | [4]; at 1.2 µM -1% | [4]; at 3.7 µM -1% | [4]; at 11.0 µM -4% | [4]; at 33.0 µM -5% | [4]; at 100.0 µM 2% | [5]; at 1.2 µM -1% | [5]; at 3.7 µM 26% | [5]; [17] -1% | [5]; at 11.0 µM 1% | [5]; at 33.0 µM 0% | [5]; [18] 4% | [5]; at 50.0 µM 10.9% and 4.35% | [5]; at 100.0 µM 17% | [6]; at 1.2 µM 0% | [6]; at 3.7 µM 0% | [6]; [17] -1% | [6]; at 11.0 µM 0% | [6]; at 33.0 µM -1% | [6]; [18] 3% | [6]; at 50.0 µM 1.4% and 9.7% | [6]; at 100.0 µM 9% | [7]; at 1.2 µM -5% | [7]; at 3.7 µM -7% | [7]; at 11.0 µM -10% | [7]; at 33.0 µM -11% | [7]; at 100.0 µM -4% | [8]; [17] -3% | [8]; [18] 3% | [8]; at 50.0 µM 7% and -6.6% | [9]; at 1.2 µM -4% | [9]; at 3.7 µM -10% | [9]; at 11.0 µM -4% | [9]; at 33.0 µM -6% | [9]; at 100.0 µM 5% | [10]; [17] -5% | [10]; [18] -5% | [10]; at 50.0 µM -0.2% and 0.6% | [11]; at 1.2 µM 6% | [11]; at 3.7 µM 20% | [11]; [17] 34% | [11]; at 11.0 µM 45% | [12]; at 1.2 µM -2% | [12]; at 3.7 µM 5% | [12]; at 11.0 µM -4% | [12]; at 33.0 µM -3% | [12]; at 100.0 µM 8% | [13]; at 1.2 µM -1% | [13]; at 3.7 µM 0% | [13]; at 11.0 µM 1% | [13]; at 33.0 µM 0% | [13]; at 100.0 µM 11% | [14]; at 1.2 µM -5% | [14]; at 3.7 µM -5% | [14]; at 11.0 µM -5% | [14]; at 33.0 µM 6% | [14]; at 100.0 µM 40% | [15]; [17] -3% | [15]; [18] 5% | [15]; at 50.0 µM 10.6% and 6.5% | [16]; at 1.2 µM -1% | [16]; at 3.7 µM -3% | [16]; at 11.0 µM -2% | [16]; at 33.0 µM 10% | [16]; at 100.0 µM 60%
30.1% (inactive) and 95.9% (active): [11]; at 50.0 µM
